# High-throughput results deposited in PubChem BioAssay by several laboratories.
# BoNT A protease: blocks Botulinum neurotoxin A light chain protease | inhibition, % at 10 µM | multiplex microsphere protease substrate cleavage, flow cytometry | hit rate 0.17% among 360,000; note: plate controls were buffer without enzyme for full effect and enzyme alone for no effect
# BoNT F protease: BoNT F light chain protease inhibition; inhibition, % at 10 µM; AID 588497; hit rate 0.22% among 360,000; Multiplex microsphere protease cleavage assay, flow cytometry; in the data active = inhibition above about 35%, passing the limit was not always enough; note: plate controls were buffer without enzyme for full effect and enzyme alone for no effect
# CCHFV vOTU inh: CCHFV vOTU protease inhibition | Pep-AMC fluorescence | inhibition, % at 11.5 µM | hit rate 0.55% among 370,000 | AID 651958; in the data active = inhibition above about 30%; note: 0% = vehicle wells with enzyme and 100% = no enzyme wells
# Anthrax LF inh2: inhibitors of Bacillus anthracis lethal factor protease; hit rate 0.12% among 360,000; inhibition, % at 10 µM; multiplex microsphere protease cleavage assay, LF; P15917; note: plate controls were buffer without enzyme for full effect and enzyme alone for no effect
# 3CLpro inhibitor: SARS-CoV 3CLpro protease inhibition. P0C6X7. recombinant SARS-CoV 3CLpro, quenched FRET peptide cleavage. inhibition, % at 6 µM. hit rate 0.14% among 290,000. AID 1706; in the data active = inhibition above about 12%
# Bead autofluor: counter-screen for toxin protease inhibitors: compound fluorescence | compound autofluorescence counterscreen, microsphere flow cytometry; active compounds read high | fluorescence intensity (no concentration beside the values) | hit rate 3.1% among 360,000; in the data active = fluorescence intensity above about 16000
# BoNTA LC inh 1: inhibitors of Botulinum neurotoxin A light chain protease. inhibition, % at 10 µM. hit rate 3% among 720. shares compounds with BoNT F protease. multiplex microsphere protease assay, flow cytometry; in the data active = inhibition above about 32%
# BoNTF LC inh 1: BoNT/F light chain protease inhibition | 720 tested, under 10 active | AID 602140 | shares compounds with BoNT F protease | inhibition, % at 10 µM | multiplex microsphere protease cleavage assay, flow cytometry; call rule not given here
# Anthrax LF CP1: inhibitors of Bacillus anthracis lethal factor protease. shares compounds with BoNT F protease. multiplex microsphere protease cleavage assay, LF. inhibition, % at 10 µM. 720 tested, under 10 active; call rule not given here
# * hit, by the source's call; ? = inconclusive; . = not tested or not shown. Shown are actives, neighbours in structure and some others; about 3.9% of the full set was active somewhere. Cut-off read from the data, not from the text of the source, unless noted: active = inhibition above about 30%; inconclusive = no clear call, values can overlap the other calls; inactive = below that.
SMILES,BoNT A protease,BoNT F protease,CCHFV vOTU inh,Anthrax LF inh2,3CLpro inhibitor,Bead autofluor,BoNTA LC inh 1,BoNTF LC inh 1,Anthrax LF CP1
CCc1cc(C(=O)c2ccc(Br)cc2)c(NC(=O)CN(CC)CC)s1,-2.4,?,-12.0,31.8*,4.4,4112,0.5,-4.0,-0.9
COc1ccc(/C=C2\C(=N\O)C3CCN2CC3)cc1,-1.7,-4.6,-9.8,2.9,2.0,3448,.,.,.
COc1ccc(CNC(=O)N[C@@H](Cc2c[nH]c3ccccc23)C(=O)O)cc1,4.6,77.2*,-12.9,9.3,-1.9,2964,-0.6,1.6,0.5
COc1ccccc1-c1nc2cc3ccccc3cc2nc1-c1ccccc1,47.5*,10.1,6.5,19.1,-5.0,2643,13.8,3.3,14.3
COc1ccc(C2CC(c3cccs3)=NN2c2nc(-c3ccccc3)cs2)cc1OC (centres undefined),18.6,1.9,-11.8,15.9,2.0,4635,7.8,-1.5,8.6
O=C(NC1CCCC1)C(c1cccnc1)N(Cc1ccccc1)C(=O)c1csnn1 (centres undefined),0.8,43.4*,-3.0,5.8,-1.4,3682,0.4,-0.2,0.6
COC(=O)C[C@H]1CC[C@H]2[C@H](COc3ccc(NC(=O)C4CCOCC4)cc3C(=O)N2C)O1,.,.,13.4,.,.,.,.,.,.
COC(=O)[C@]12C[C@H](CC(=O)NCCCN3CCCC3=O)C(=O)N(Cc3ccco3)C1=C[C@H](C1CCCC1)O[C@@H]2C,.,.,-0.3,.,.,.,.,.,.
CC(Sc1nc2ccccc2s1)C(=O)Nc1nnc(C(C)C)s1 (centres undefined),-0.8,-1.8,.,1.2,-0.5,5258,.,.,.
O=C(NCCCl)Nc1cccc(Br)c1,0.5,0.7,2.6,0.9,0.9,4170,.,.,.
C=CCN1C(=O)[C@H](CC(=O)NCc2ccc(OC)c(OC)c2)[C@@]2(C(=O)OCC)CCCC=C12,.,.,-0.2,.,.,.,.,.,.
O=C(NC1CCCCCC1)C1CCCN(c2ncccn2)C1 (centres undefined),78.7*,14.6,-7.2,7.9,-5.0,4520,1.5,-6.7,-5.3
CN1CCc2nc(SCC(=O)Nc3ccc(Cl)cc3)c(C#N)cc2C1,2.6,-37.9,1.5,-4.2,2.1,1979,.,.,.
COc1ccccc1Oc1ncnc2sccc12,4.8,36.7*,-6.8,0.0,-2.0,3310,-1.8,-4.6,-2.5
COc1ccc(C(=O)CSc2nnc(CN3CCCC3)n2-c2ccc(F)cc2)c(OC)c1,4.0,38.7*,9.3,-1.9,2.8,2755,-1.3,-4.9,0.4
Cn1c(=O)c2cc3ccccc3nc2n(C)c1=O,-1.3,?,-10.1,29.5*,4.2,4208,0.2,-0.8,2.0
COc1cc(C(=O)N(C)CCOc2ccc(C)cc2)ccc1OC1CCN(C(C)=O)CC1,-0.4,?,8.9,29.9*,-3.9,4006,-1.4,-6.6,4.2
O=C1CNC(=S)N1c1nc2ccccc2s1,2.1,?,9.8,32.2*,2.7,3929,-0.3,2.3,-0.5
COC(=O)[C@]12C[C@H](CC(=O)N3CCCC3)C(=O)N(Cc3ccc(Cl)cc3Cl)C1=C[C@H](C(C)(C)C)O[C@@H]2C,.,.,16.3,.,.,.,.,.,.
CCN(Cc1ccccc1)C(c1cc2cc(C)ccc2[nH]c1=O)c1nnnn1CCOC (centres undefined),0.8,4.8,9.4,-2.5,-0.4,4288,0.8,-1.1,1.0
CCOCCCNC(=O)CN1C(=O)c2cccc3cccc1c23,3.2,38.9*,-7.2,-4.4,0.4,3541,-0.9,-5.1,-2.5
c1ccc(Cn2c(CN3CCCC3)nc3ccccc32)cc1,3.0,34.4,2.0,-2.3,-1.9,6747,-0.9,-0.3,1.7
CC(C)CCN(C(=O)c1csnn1)C(C(=O)NC1CCCC1)c1ccc(F)cc1 (centres undefined),3.4,91.1*,9.7,5.8,5.8,3226,-0.6,-2.0,-6.8
O=S(=O)(c1ccccc1F)N1CCC(c2nc3ccccc3o2)CC1,.,.,-4.6,.,.,.,.,.,.
